Bioassay records as filed in PubChem.
Pf growth 96h: inhibits malaria parasite growth, 96 h; P. falciparum luciferase reporter growth, 96 h; Potency, µM (titrated, usually from 28.7 µM), most hits filed as inhibitors; 320,000 tested, 6.9% active
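Readout is luminescence from an integrated firefly luciferase in P. falciparum. Red cells, 2% hematocrit and 0.05% parasitemia final, were cultured with compound through two parasite generations (96 hours) at 37 C, 5% CO2.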
HCMV antiviral: human cytomegalovirus inhibition; HFF cells, HCMV-luciferase reporter, 72 h; stronger effect = lower value; activity change, negative = inhibition, % at 57.5 µM; 410,000 tested, 4.5% active; AID 1259415; in the data active = activity change below about -60%; inconclusive = no clear call, values can overlap the other calls; inactive = above about -39%
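After 16 h attachment at 37C, HFF cells received test compound and HCMV-luciferase (1 PFU/cell); reporter luminescence read 72 h later, data normalized against buffer-only and known inhibitor Salinomycin.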
SARS PLpro yeast: blocks SARS-CoV papain-like protease in a yeast assay; Potency, µM (series often up to 32.9 µM), most hits filed as activators; 330,000 tested, 0.19% active; S. cerevisiae expressing SARS-CoV PLpro, growth rescue; calls by dose curve; also: nearly all actives have a fitted effect of over 55% in size
HCV inh: inhibitors of hepatitis C virus infection; 340,000 tested, 3.4% active; Potency, µM (series often up to 41.8 µM), actives largely listed as inhibitors; AID 651820; Huh7.5.1 HCVcc-Cre infection, luciferase reporter, 44 h
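Infectious HCV cell culture screen: compound-treated cells (1,000/well, pre-plated 4 h) are infected with HCVcc-Cre at roughly 0.5 moi and grown 44 h. Infection is quantified by luciferase signal after 15 min substrate incubation at room temperature.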
Pf growth 48h: P. falciparum growth inhibition at 48 hours (one generation) | P. falciparum luciferase growth in erythrocytes, 48 h | Potency, µM (series often up to 28.7 µM), most hits filed as inhibitors | 310,000 tested, 5.9% active
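Erythrocytes infected with P. falciparum carrying an integrated firefly luciferase reporter (2% hematocrit, 0.1% parasitemia final) were exposed to compounds in RPMI 1640 with 0.5% Albumax at 37 C, 5% CO2. Growth inhibition was scored as reduced luminescence.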
Sm TGR inh: inhibitors of Schistosoma mansoni thioredoxin glutathione reductase. Q962Y6. purified TGR, DTNB reduction, TNB absorbance 405 nm. 360,000 tested, 3% active. Potency, µM (top dose mostly 114 µM), actives largely listed as inhibitors; also: nearly all actives have a fitted effect of over 60% in size
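First, TGR (20 nM dispensed) and NADPH were mixed with compound. Second, a 15 min room-temperature incubation followed. Third, further NADPH and then DTNB were added to start the reaction. Finally, TNB absorbance was monitored kinetically.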
Hits are given with their value; . = inactive; ? = inconclusive; / = not tested or not shown; ! = not confirmed by another sample; [ ] = remark or other dose. Sampled rows, rich in hits. Any-hit rate of the full collection: about 15%. Unless noted, calls follow the shape of the dose curve; as a rule, active = well fitted curve in the direction sought with a large enough effect; inconclusive = small, poorly fitted or top-dose-only effect, or another doubt; inactive = no such curve, though single readings can be large; an effect the other way counts as inactive or inconclusive.

SMILES	Pf growth 96h	HCMV antiviral	SARS PLpro yeast	HCV inh	Pf growth 48h	Sm TGR inh
CCn1c(SCC(=O)N2CCCCC2C)nnc1-c1ccco1 (stereo not given)	.	.	.	.	.	45µM
Cc1cc(N2CCCCCC2)n2nc(C)c(-c3ccccc3)c2n1	?	.	.	?	.	.
CN(CCC#N)C(=O)Cn1nc(Cc2ccncc2)c2ccccc2c1=O	13µM	.	.	.	/	.
Cc1cccc(C)c1N=CN1c2ccccc2-n2cccc2C1c1ccccc1 (stereo not given)	/	.	/	/	/	/
COc1ccc(OC)c(NC(=O)C2Cc3ccccc3CN2S(=O)(=O)c2ccc(F)cc2)c1 (stereo not given)	/	.	/	/	/	.
COc1ccccc1C(=O)N/N=C(\C)c1ccc(NC(=O)Cc2ccccc2)cc1	.	.	.	.	?	.
COc1ccc(-n2ncc3c(N(C)C4CCCCC4)ncnc32)cc1	.	-88	.	.	.	.
CCn1c(SCC(=O)N2CCC(C)CC2)nnc1-c1ccco1	.	?	.	.	.	.
CCC(=O)N1c2ccc(S(=O)(=O)CCC(=O)N3CCN(c4ccccc4F)CC3)cc2CC1C (stereo not given)	?	.	.	.	.	22.4µM
COc1ccc(-n2c(COc3ccc(C)cc3)n[nH]c2=S)cc1	0.47µM	.	.	.	.	.
CCOC(=O)C1(CCc2ccccc2)CCN(Cc2c(O)cccc2OC)CC1	.	.	.	?	0.262µM	.
COc1ccccc1Nc1nc(N)nc(CSC(=S)N2CCCCC2C)n1 (stereo not given)	?	.	12.6µM	?	?	.
CCOc1ccc(N=C(C)C2=C(O)c3ccccc3C2=O)cc1	.	.	.	.	.	.
CCC(C)Sc1ccc([C@@H]2[C@H]3C(=O)N(CC)C(=O)[C@H]3[C@]3(C(=O)OC)CCCN23)cc1OC (stereo not given in full)	10µM	.	.	.	12µM	.
COCCCNC(=S)N1CCCN(c2nc3cc(C)c(C)cc3cc2C#N)CC1	.	.	.	22µM	?	.
CCN(CC)CCNC(=O)Cn1nc(Cc2cccnc2)c2ccccc2c1=O	.	.	.	.	/	.
O=C(Nc1ccccc1Cl)OC1CCCCC1	.	.	.	.	.	.
O=C(CN(CC(=O)NCc1ccccc1)CC(=O)NCc1ccccc1)NCc1ccccc1	/	.	/	/	/	/
S=C(N/N=C/c1ccco1)NC1CC2CCC1C2 (stereo not given)	5.22µM	.	.	?	/	?
COc1ccc(C(=O)OCc2nnc(-c3ccccc3)o2)cc1S(=O)(=O)N1CCOCC1	.	.	.	.	.	.
CC(C)(C)c1ccc(C(=O)NCc2ccccc2)cc1	9.3µM	.	.	.	.	.
CCOC(=O)C1=C(COC(=O)CNS(=O)(=O)c2ccc(C)c(C)c2)NC(=O)NC1C (stereo not given)	/	.	/	/	/	/
COc1ccccc1N1CCN(CC(=O)c2c(C)[nH]c3ccccc23)CC1	.	.	.	.	?	31.6µM
CCCCOc1ccc(-c2nnc(-c3ccncc3)o2)cc1	.	.	.	?	?	.
COc1cc(CN2C[C@@H](CO)O[C@@H](n3cnc4c(NC5CCCC5)ncnc43)C2)cc(OC)c1OC	/	.	/	/	/	/
SMILES	Pf growth 96h	HCMV antiviral	SARS PLpro yeast	HCV inh	Pf growth 48h	Sm TGR inh
CN1CCN(c2ccc(S(=O)(=O)N3CCCCC3)cc2NC(=O)COc2cccc(Cl)c2)CC1	?	.	.	?	10.4µM	.
OCC1(CCOc2ccccc2)CCN(Cc2ccccc2C(F)(F)F)CC1	8.28µM	.	.	.	.	.
Cc1ccc(-c2nc(CS(=O)(=O)CC(=O)N3CCc4ccccc4C3)c(C)o2)cc1	13µM	.	.	?	.	25µM
C/C(=N\NC(=O)c1cc2ccccc2cc1O)c1ccc2c(c1)OCO2	5.22µM	.	.	.	6.57µM	.
CCN(C(=O)COC(=O)/C=C/c1ccco1)C1CCCCC1	/	?	.	?	/	/
CCOC(=O)C1=C(C)OC(=CC=Cc2ccccc2)C1=O	/	.	/	/	/	/
CCCCn1c(N)c(N(CCC(C)C)C(=O)CCCc2nc3ccccc3s2)c(=O)[nH]c1=O	14.7µM	.	.	.	.	.
